In patent US20210230599, “STEM-LOOP COMPOSITIONS AND METHODS FOR INHIBITING INTERLEUKIN-8” (VITRISA THERAPEUTICS, INC., published 2021):

Target: Interleukin-8 (IL8, CXCL8), C-terminal His-tagged (Homo sapiens, UniProt P10145 SEQ:1-72)
Assay: competition; competition TR-FRET; L1 deleted, described as complete loss
Conditions: tags: C-terminal 6xHis (Sino Biological); ssRNA; 2'-F G, 2'-OMe A/C/U, 5' C6NH2, 3' idT
Procedure: To better understand the sequence requirements and to confirm the stem structures of members of the Aptamer 3 family as determined from sequence covariation analysis from both the primary and secondary (degenerate) selections, a series of variants which included mutations and deletions to the predicted stems were synthesized and screened (Table 24). Activity of each of these variants were tested using a time resolved competition TR-FRET assay in which the labeled parent Aptamer 3 was competed with increasing concentrations of unlabeled variants for binding to IL8 (FIG. 14). Briefly, 2-fold dilutions of thermally equilibrated aptamers were made in TR-FRET Buffer (50 mM MOPS, pH 7.4, 125 mM NaCl, 5 mM KCl, 50 μM CHAPS, 0.1 mg/mL BSA, 1 mM CaCl₂, and 1 mM MgCl₂). 5 μL of aptamer or control solution was added to 5 μl mix of 10 nM C-terminal His-tagged-IL8, 60 nM ALEXA FLUOR® 647-labeled Aptamer, and 5 nM anti-His-Eu (Perkin Elmer) in a black wall low volume 384 well plate (Greiner). […] The plate was read on a Biotek CYTATION™ 5 plate reader. […]
To confirm the importance of this residue, molecules were made and tested in which either loop L1 was deleted entirely (Aptamer 40) or was mutated to 5′-U-3′(Aptamer 41). In both cases, there was a complete loss of activity (>10-fold) as determined by competition TR-FRET assay (Table 25 and FIG. 15).

Row | Sequence | binding signal [fold worse than Aptamer 3]
1 | GAUGCGGUAGAUUACGGGUAGAGUGACCGCAUC | > 10
